The supplement of paper PMC13380429

Test system: Vero E6 infected with SARS-CoV-2
Experiment: inhibition of SARS-CoV-2 cytopathic effect; higher = more antiviral protection, active = above 15
Conditions: 48 h

Measured: inhibition of SARS-CoV-2 cytopathic effect

CNCCN(C)Cc1c[nH]nc1-c1ccc(O[C@H]2C[C@H](OCCC3CCOCC3)C2)cc1
inactive: 1 nM 0.46% | 8.33 nM -0.78% | 100 nM 4.05% | 833.33 nM 1.11% | 10000 nM 1.7%

C[C@H](N)[C@H](O)c1ccc(O)c(O)c1 [levonordefrin]
inactive: 1 nM -3.75% | 8.33 nM 0.14% | 100 nM -1.88% | 833.33 nM 1.27% | 10000 nM -2.48%

CCC(=O)O[C@H](CC(=O)O)C[N+](C)(C)C [levocarnitine-propionate]
inactive: 1 nM -0.81% | 8.33 nM 4.36% | 100 nM 0.32% | 833.33 nM 3.36% | 10000 nM 0.31%

CCn1c(N)c(C(=O)NC)c(=O)c2ccc(C#C[C@@](C)(O)COC)nc21
inactive: 1 nM 0.13% | 8.33 nM -0.62% | 100 nM -1.69% | 833.33 nM 0.68% | 10000 nM 6.9%

O=C1NC(c2ccccc2)(c2ccccc2)C(=O)N1COP(=O)(O)O [fosphenytoin]
inactive: 1 nM 2.33% | 8.33 nM 4.09% | 100 nM 13.5% | 833.33 nM 1.24% | 10000 nM -0.44%

COc1ccc2cc([C@H](C)C(=O)O)ccc2c1 [naproxen]
inactive: 1 nM 3.38% | 8.33 nM 3.96% | 100 nM 1.16% | 833.33 nM -1.2% | 10000 nM 0.68%

OC[C@H]1O[C@@H](n2cnc3c(N[C@H]4CCC[C@@H]4O)ncnc32)[C@H](O)[C@@H]1O
inactive: 1 nM 4.79% | 8.33 nM 4.09% | 100 nM 3.63% | 833.33 nM -0.63% | 10000 nM 0.91%
